Reference: PubChem BioAssay (NCI)
This is part of a sample that, as a whole, favours compounds with a hit. Of some 83,000 tested, about 20% had one in any assay.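 Interpretation: 100, growth as untreated; towards 0, rising growth inhibition; 0, no net growth; 0 to -100, cell death. Compounds scoring below 10 were considered active.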 Activity calls are given as the source filed them.

system: HL-60(TB) leukemia; experiment: NCI-60 one-dose screen, 48 h (100 = growth as untreated, 0 = no growth, -100 = all killed); conditions: 10 µM unless noted

Row | SMILES | growth
1 | COc1cc2c(C#N)n3c(c2cc1OC)C(=O)C(c1ccccc1)Oc1ccccc1-3 (stereo not given) | 61.1% (inactive)
2 | O=C(/C=C/c1ccccc1)c1ccc(Nc2nc(Nc3ccc(F)cc3)nc(Nc3ccc(Cl)cc3)n2)cc1 | 43.9% (inactive)
3 | Cc1ccc(C2CC(c3cccc(Nc4ccncc4)c3)=NN2c2cc(Cl)cc(Cl)c2)cc1 (stereo not given) | 14.8% (inactive)
4 | CC(=O)Nc1ccc(S(=O)(=O)N/N=C(\C)c2ccc(C)cc2C)cc1 | 86.4% (inactive)
5 | CCC(CCCN1C(=O)c2ccccc2C1=O)Nc1cc(OC)cc2c(C)ccnc12 (stereo not given) | 87.4% (inactive)
6 | c1ccc(-c2nc(N3CCCNCC3)c3nc(-c4ccccc4)oc3n2)cc1 | -34.6% (active)
7 | COc1cccc(NC(=O)c2sc3nc4c(cc3c2N)CCCC4)c1 | 5.68% (active)
8 | CCCCC(CCc1ccccn1)C(=O)c1ccccc1 (stereo not given) | 110% (inactive)
9 | CCN1CCN(CCNc2nccc(-c3c(-c4cccc(OC)c4)nc4occn34)n2)S1(=O)=O | 119% (inactive)
10 | COc1cc(C(=O)NC(=S)Nc2ccc3ccccc3c2)cc(OC)c1OC | 97.1% (inactive)
11 | CCOC(=O)C1C(=O)C=C(c2ccccc2)CC1c1sc(N(C)Cc2ccccc2)nc1Cl (stereo not given) | 78.4% (inactive)
12 | CCn1cc(C(=O)O)c(=O)c2cc(F)c(N3CCN(S(=O)(=O)c4ccc(OC)c(OC)c4)CC3)cc21 | 91.3% (inactive)
13 | CCCCCCCCCCCCNC(=O)N[C@H](C(=O)N[C@H]1/C=C/CCNC(=O)/C=C/[C@H](C)NC1=O)C(C)C | -25.2% (active)
14 | COc1ccc(CCN2CCCN3C2=Nc2ccccc2S3(=O)=O)cc1 | 3.21% (active)
15 | CCOC(=O)c1cc(C(=O)c2ccc(OC)c(OC)c2)n2ccc(/C=C/c3cc[n+](CC(=O)c4ccc(OC)c(OC)c4)cc3)cc12 | 88.6% (inactive)
16 | COC(=O)/C=C1\S/C(=N\NC(=O)c2cc3ccc2/C=C\c2ccc(cc2)/C=C\3)N(c2ccccc2)C1=O | 16.4% (inactive)
17 | CCN(CC)CCCNc1c2ccc(Cl)cc2nc2ccc(OC)cc12 | -50.3% (active)
18 | CCOC(=O)c1c(C)nc2c(c1N)/C(=C/c1cccs1)C(=O)N2c1ccc(OC)cc1 | 90.2% (inactive)
19 | NC(N)=NS(=O)(=O)c1ccc(Nc2ccc3nnc(-c4ccncc4)n3n2)cc1 | 95% (inactive)
20 | C#C[C@]1(O)CC[C@H]2[C@@H]3CC=C4c5nc(N)sc5CC[C@]4(C)[C@H]3CC[C@@]21C | 87.5% (inactive)

Row | SMILES | growth
21 | COc1ccc(-c2ncnc3c2ncn3CC#CCCl)cc1 | 48.8% (inactive)
22 | Nc1n[nH]c2cc(F)c([C@@H]3Nc4c(F)cc5[nH]ncc5c4[C@H]4C5CCC(C5)[C@@H]34)cc12 (stereo not given in full) | -30.1% (active)
23 | S=C=Nc1ccc(N2CCOCC2)cc1 | 103% (inactive)
24 | NCCCCCCNc1cc(-c2cccc(OC(F)(F)F)c2)nc2ccc(N3CCCC3)cc12 | -60.2% (active)
25 | Cn1nc(C(F)(F)F)c(-c2cc(C(F)(F)F)cc(C(F)(F)F)c2)c1-c1ccc(OCc2ccc(Cl)cc2)cc1O | -39.9% (active)
26 | COc1ccc(-c2nc3sccn3c2/C=C/C(=O)c2cc(F)cc(F)c2)cc1 | 60.4% (inactive)
27 | COc1cc(OC)c2c(=O)cc(-c3ccccc3)oc2c1 | 72% (inactive)
28 | CN(C)C1CCC(NC2=CC(=O)C=CC2=O)CC1 (stereo not given) | 114% (inactive)
29 | COc1cc2ccnc(C=O)c2cc1OC | -27.4% (active)
30 | O=C1c2cccc3cccc(c23)C(=O)N1CC#Cc1ccc2c3c(cccc13)C(=O)N(CCN1CCNCC1)C2=O | 93% (inactive)
31 | COc1ccc(-c2nc(SCC(=O)Nc3ccc(C(C)=O)cc3)[nH]c(=O)c2C#N)cc1 | 88.2% (inactive)
32 | COc1ccc(OC)c(/C=C/c2nnc(Nc3ccccc3)o2)c1 | 75.7% (inactive)
33 | Cc1c(N(C)CS(=O)(=O)O)c(=O)n(-c2ccccc2)n1C | 96% (inactive)
34 | Cc1ccc(S(=O)(=O)N2CCc3ccc(O)c4c3C2Cc2ccc3c(c2-4)OCO3)cc1 (stereo not given) | -8.02% (active)
35 | N#C/C(=C1C=C/C(=N/O)C(Br)=C/1)c1ccccc1 | -20.5% (active)
36 | O=C(C(Br)Br)C(Br)C(Br)c1ccccc1 (stereo not given) | 88.8% (inactive)
37 | COCCn1cc(-c2nc(-c3cc4cccnc4n3C)cs2)c2cc(OC)ccc21 | 82.6% (inactive)
38 | O=C1OC[C@H]2[C@H](c3ccc(O)c(O)c3)c3cc(O)c(O)cc3C[C@H]12 | 217% (inactive)
39 | CCN(CC)CCCNCc1cc(-c2ccccc2)nc2cc(Cl)ccc12 | 14% (inactive)
40 | Cc1cc(C)cc(OCC(=O)O)c1 | 86% (inactive)
